Results: the supplement of paper PMC11537057
Where a name gives a salt, the structure may show the parent alone. Among all 1,700 compounds or so, about 15 (0.9%) showed activity.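 Rule for the calls: active = infection cut by 80% or more with cell growth above 90% in both runs; inactive = the rest.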 The sample as a whole holds a higher share of actives than the screen did.

Tested on: HSV-1 strain 17 YFP-ICP4 in A549
Assay: HSV-1 infection relative to DMSO (ICP4-YFP per H2B-RFP signal); higher = more viral infection (less antiviral activity), active = hit call of the paper
Conditions: 10 µM; 48 h; MOI: 0.1
Method: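 Selleck FDA-approved library (L1300) screened in duplicate at 10 µM on A549 H2B-mRuby cells in 384-well plates, infected with HSV-1 strain 17 YFP-ICP4 at MOI 0.1 one hour before drug addition. Imaged after 2 days at 37°C. Cell growth (H2B-RFP) and infection (ICP4-YFP) are expressed as % of DMSO-treated wells. Hits: growth >90% and infection <20% of DMSO.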

| Structure (SMILES) | HSV-1 infection |
| --- | --- |
| CO/N=C(\C(=O)N[C@@H]1C(=O)N2C(C(=O)[O-])=C(C[N+]3(C)CCCC3)CS[C@H]12)c1csc(N)n1 [Cefepime Dihydrochloride Monohydrate] | 98% (inactive) |
| CCCc1nc(C(C)(C)O)c(C(=O)O)n1Cc1ccc(-c2ccccc2-c2nnn[nH]2)cc1 [Olmesartan] | 114% (inactive) |
| C[C@H](Nc1ncnc2nc[nH]c12)c1cc2cccc(Cl)c2c(=O)n1-c1ccccc1 [Duvelisib (IPI-145, INK1197)] | 69.2% (inactive) |
| CSCC[C@H](NC(=O)[C@H](CC(C)C)NC(=O)[C@H](Cc1c[nH]c2ccccc12)NC(=O)[C@H](CCC(N)=O)NC(=O)[C@@H](NC(=O)[C@H](Cc1ccccc1)NC(=O)[C@H](CC(=O)O)NC(=O)[C@H](CCC(N)=O)NC(=O)[C@H](C)NC(=O)[C@H](CCCNC(=N)N)NC(=O)[C@H](CCCNC(=N)N)NC(=O)[C@H](CO)NC(=O)[C@H](CC(=O)O)NC(=O)[C@H](CC(C)C)NC(=O)[C@H](Cc1ccc(O)cc1)NC(=O)[C@H](CCCCN)NC(=O)[C@H](CO)NC(=O)[C@H](Cc1ccc(O)cc1)NC(=O)[C@H](CC(=O)O)NC(=O)[C@H](CO)NC(=O)[C@@H](NC(=O)[C@H](Cc1ccccc1)NC(=O)[C@@H](NC(=O)CNC(=O)[C@H](CCC(N)=O)NC(=O)[C@H](CO)NC(=O)[C@@H](N)Cc1cnc[nH]1)[C@@H](C)O)[C@@H](C)O)C(C)C)C(=O)N[C@@H](CC(N)=O)C(=O)N[C@H](C(=O)O)[C@@H](C)O [Glucagon HCl] | 99.3% (inactive) |
| COc1cc(CNC(=O)CCCCC=CC(C)C)ccc1O [Capsaicin(Vanilloid)] | 86.2% (inactive) |
| CC1(C)CCC(CN2CCN(c3ccc(C(=O)NS(=O)(=O)c4ccc(NCC5CCOCC5)c([N+](=O)[O-])c4)c(Oc4cnc5[nH]ccc5c4)c3)CC2)=C(c2ccc(Cl)cc2)C1 [Venetoclax (ABT-199, GDC-0199)] | 96% (inactive) |
| CC(O)c1ccc(S(=O)(=O)NC(=O)NC2CCCCC2)cc1 (stereo not drawn) [Hydroxyhexamide] | 94.9% (inactive) |
| COc1ccc2c(O[C@@H]3C[C@H]4C(=O)N[C@]5(C(=O)NS(=O)(=O)C6CC6)C[C@H]5/C=C\CCCCN(C)C(=O)[C@@H]4C3)cc(-c3nc(C(C)C)cs3)nc2c1C [Simeprevir] | 84.7% (inactive) |
| COc1cc(C(=O)O)ccc1NC(=O)[C@@H]1N[C@@H](CC(C)(C)C)[C@](C#N)(c2ccc(Cl)cc2F)[C@H]1c1cccc(Cl)c1F [Idasanutlin (RG-7388)] | 101% (inactive) |
| O=c1[nH]c2ccccc2n1CCN1CCN(c2cccc(C(F)(F)F)c2)CC1 [Flibanserin] | 89.9% (inactive) |
| CC(C)(Oc1ccc(Cl)cc1)C(=O)OCCOC(=O)c1cccnc1 [Etofibrate] | 109% (inactive) |
| NCCCC[C@H](NC(=O)[C@@H]1CCCN1C(=O)[C@@H]1CSSC[C@H](NC(=O)CNC(=O)CNC(=O)CN)C(=O)N[C@@H](Cc2ccc(O)cc2)C(=O)N[C@@H](Cc2ccccc2)C(=O)N[C@@H](CCC(N)=O)C(=O)N[C@@H](CC(N)=O)C(=O)N1)C(=O)NCC(N)=O [Terlipressin Acetate] | 110% (inactive) |
| CCOc1ccc(Cc2cc([C@@H]3O[C@H](SC)[C@@H](O)[C@H](O)[C@H]3O)ccc2Cl)cc1 [Sotagliflozin (LX4211)] | 111% (inactive) |
| CCCCCCCCCC(=O)N[C@H]1[C@H](Oc2c3cc4cc2Oc2ccc(cc2Cl)[C@@H](O[C@@H]2O[C@H](CO)[C@@H](O)[C@H](O)[C@H]2NC(C)=O)[C@@H]2NC(=O)[C@H](NC(=O)[C@@H]4NC(=O)[C@H]4NC(=O)[C@@H](Cc5ccc(c(Cl)c5)O3)NC(=O)[C@H](N)c3ccc(O)c(c3)Oc3cc(O)cc4c3)c3ccc(O)c(c3)-c3c(OC4O[C@H](CO)[C@@H](O)[C@H](O)[C@@H]4O)cc(O)cc3[C@@H](C(=O)O)NC2=O)O[C@H](CO)[C@@H](O)[C@@H]1O (stereo partly drawn) [Teicoplanin] | 89% (inactive) |
| CN(C)Cc1ccc(S(=O)(=O)n2ccc(/C=C/C(=O)NO)c2)cc1 [Resminostat] | 64.2% (inactive) |
| C1=N/C2=N/c3ccc(OCCN4CCCC4)c(c3)COC/C=C/COCc3cccc(c3)C(=C1)N2 [Pacritinib (SB1518)] | 22.2% (inactive) |
| COc1ccc(CN(C(=O)[C@@H](N)Cc2c(C)cc(C(N)=O)cc2C)[C@@H](C)c2ncc(-c3ccccc3)[nH]2)cc1C(=O)O [Eluxadoline] | 97.4% (inactive) |
| O=C(NC[C@H]1CN(c2ccc(N3CCOCC3=O)cc2)C(=O)O1)c1ccc(Cl)s1 [Rivaroxaban] | 110% (inactive) |
| N.N.O=C([O-])C[O-].[Pt+2] [Nedaplatin] | 87% (inactive) |
| N#C[C@@H]1CCCN1C(=O)CNC12CC3CC(CC(O)(C3)C1)C2 [Vildagliptin (LAF-237)] | 103% (inactive) |
| O[C@@H](COc1cccc2ncccc12)CN1CCN(C2c3ccccc3[C@@H]3[C@H](c4ccccc42)C3(F)F)CC1 (stereo partly drawn) | 75.2% (inactive) |
| CC[C@@H]1C(=O)N(C)c2cnc(Nc3ccc(C(=O)N[C@H]4CC[C@H](N5CCN(CC6CC6)CC5)CC4)cc3OC)nc2N1C(C)C [Volasertib (BI 6727)] | 29.3% (inactive) |
| CO[C@@]1(NC(=O)CSC[C@@H](N)C(=O)O)C(=O)N2C(C(=O)O)=C(CSc3nnnn3C)CS[C@@H]21 [Cefminox Sodium] | 110% (inactive) |
| Cc1cc(C)c2c(c1)[C@@H](N(Cc1cc(C(F)(F)F)cc(C(F)(F)F)c1)c1nnn(C)n1)CCCN2C[C@H]1CC[C@H](C(=O)O)CC1 | 88.1% (inactive) |

| Structure (SMILES) | HSV-1 infection |
| --- | --- |
| C#CCN[C@@H]1CCc2ccccc21 [Rasagiline Mesylate] | 98.1% (inactive) |
| C[C@H]1CN(C[C@H](Cc2ccccc2)C(=O)NCC(=O)O)CC[C@@]1(C)c1cccc(O)c1 [Alvimopan dihydrate] | 104% (inactive) |
| CN1CCN(CCOc2cc(OC3CCOCC3)c3c(Nc4c(Cl)ccc5c4OCO5)ncnc3c2)CC1 [Saracatinib (AZD0530)] | 38.7% (inactive) |
| COc1nc2ccc(Br)cc2cc1[C@@H](c1ccccc1)[C@@](O)(CCN(C)C)c1cccc2ccccc12 [Bedaquiline] | 114% (inactive) |
| COc1nc2ccc(Br)cc2cc1[C@@H](c1ccccc1)[C@@](O)(CCN(C)C)c1cccc2ccccc12 [Bedaquiline fumarate] | 111% (inactive) |
| Cc1cn(-c2cc(NC(=O)c3ccc(C)c(Nc4nccc(-c5cnccn5)n4)c3)cc(C(F)(F)F)c2)cn1 [Radotinib] | 34.8% (inactive) |
| C[N+](C)(C)CCO.O=C([O-])C(O)C(O)C(=O)O (stereo not drawn) [Choline bitartrate] | 97.1% (inactive) |
| C[C@H](NC(=O)[C@@H](Cc1ccc2ccccc2c1)NC(=O)[C@@H](C)N)C(=O)N[C@@H](Cc1c[nH]c2ccccc12)C(=O)N[C@H](Cc1ccccc1)C(=O)N[C@@H](CCCCN)C(N)=O | 97.6% (inactive) |
| Cn1ncc(Cl)c1-c1cc(C(=O)N[C@H](CN)Cc2cccc(F)c2)sc1Cl | 52.8% (inactive) |
| CN(C)N(C)C(=O)[C@@]1(Cc2ccccc2)CCCN(C(=O)[C@@H](Cc2c[nH]c3ccccc23)NC(=O)C(C)(C)N)C1 [Anamorelin] | 97% (inactive) |
| CN1CCc2nc(C(=O)N[C@@H]3C[C@@H](C(=O)N(C)C)CC[C@@H]3NC(=O)C(=O)Nc3ccc(Cl)cn3)sc2C1 [Edoxaban tosylate Monohydrate] | 124% (inactive) |
| CN1CCc2nc(C(=O)N[C@@H]3C[C@@H](C(=O)N(C)C)CC[C@@H]3NC(=O)C(=O)Nc3ccc(Cl)cn3)sc2C1 [Edoxaban] | 115% (inactive) |
| Cc1ccccc1-c1cc(N2CCN(C)CC2)ncc1N(C)C(=O)C(C)(C)c1cc(C(F)(F)F)cc(C(F)(F)F)c1 [Netupitant] | 114% (inactive) |
| CC(=O)Oc1c(C)c(C)c2c(c1C)CCC(C)(CCC[C@H](C)CCC[C@H](C)CCCC(C)C)O2 (stereo partly drawn) [Vitamin E Acetate] | 116% (inactive) |
| CC(=O)Oc1ccccc1C(=O)O.CC(=O)Oc1ccccc1C(=O)O.NC(N)=O [Carbasalate Calcium] | 90.3% (inactive) |
| CNS(=O)(=O)C[C@H]1CC[C@H](N(C)c2[nH]cnc3nccc2-3)CC1 | 102% (inactive) |
| Cc1cc(S(=O)(=O)O)c2c(C)ccc(C(C)C)cc1-2 [Sodium gualenate] | 93% (inactive) |
| COc1ccc(C[C@@H]2c3cc(OC)c(OC)cc3CC[N@+]2(C)CCC(=O)OCCCCCOC(=O)CC[N@@+]2(C)CCc3cc(OC)c(OC)cc3[C@H]2Cc2ccc(OC)c(OC)c2)cc1OC [Cisatracurium Besylate] | 90.4% (inactive) |
| NC(=O)[C@@H]1CC[C@@H]2CN1C(=O)N2OS(=O)(=O)O [Avibactam sodium] | 116% (inactive) |
| CN(C)c1ccc2nc3ccc(=[N+](C)C)cc-3sc2c1 [Methylene Blue] | 3.01% (active) |
| COc1cc(S(=O)(=O)O)ccc1O [Sulfogaiacol] | 93.8% (inactive) |
| N#CC1(c2ccc(NC(=O)c3cccnc3NCc3ccncc3)cc2)CCCC1 | 91.6% (inactive) |
| CCCCc1nc2cc(/C=C/C(=O)NO)ccc2n1CCN(CC)CC [Pracinostat (SB939)] | 44.1% (inactive) |
| C[C@@H](O)[C@@H]1NC(=O)[C@H](CCCCN)NC(=O)[C@@H](Cc2c[nH]c3ccccc23)NC(=O)[C@H](Cc2ccccc2)NC(=O)[C@@H](NC(=O)[C@H](N)Cc2ccccc2)CSSC[C@@H](C(=O)N[C@H](CO)[C@@H](C)O)NC1=O [Octreotide Acetate] | 93.8% (inactive) |
